Bioassay records deposited in PubChem by National Center for Advancing Translational Sciences (NCATS).
Most compounds without a hit are left out; they make up all but 19% or so of the library.
TDP1 cell CPT – DT40-hTDP1 cell growth loss with CPT; Potency, µM (titrated, usually from 46.2 µM), for inactives: at the highest dose activity change, negative = growth inhibition, actives largely listed as inhibitors; chicken DT40 Tdp1-/-;hTDP1 cells + 20 nM CPT, ATP luminescence, 48 h; 12% of 420,000 active; also: potency is read from the fitted curve at half-maximal effect; nearly all actives have a fitted effect of over 55% in size
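Cell growth measured by CellTiter-Glo luminescence after a minimum 48 h, 37 C compound exposure with 20 nM CPT in Tdp1-knockout DT40 cells stably expressing hTDP1, seeded 400/well; qHTS titration format.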
IL-1B inflam inh – blocks inflammasome-driven IL-1 beta release; THP-1 LPS/ATP IL-1B secretion, AlphaLISA, 16 h; stronger effect = lower value; activity change, % at 57.5 µM; 4.7% of 360,000 active; AID 743279; in the data active = activity change below about -50%; inconclusive = mostly about -30% to -49%
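THP-1 cells pretreated 1 hr with compounds (up to 57.5 uM final), then stimulated with LPS (250 ng/mL final) plus ATP (1.25 mM final); secreted IL-1B measured by AlphaLISA after 16 hr, decreased signal indicating inhibition.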
HT1080-NT tox – kills 2HG-producing HT-1080-NT fibrosarcoma cells. AID 686970. 1.6% of 360,000 active. HT-1080-NT fibrosarcoma viability, CellTiter-Glo ATP luminescence, 48 h. Potency, µM (titrated, usually from 46.1 µM), for the others: top-dose activity, negative = less viability, most hits filed as cytotoxic;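 also: NT is the 2HG producing partner of a matched IDH1 knockdown line; potency is read from the fitted curve at half-maximal effect; 0% = DMSO-treated cells and -100% = media-only wells without cells; nearly all actives have a fitted effect of over 55% in size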
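HT-1080-NT; 750 cells/well; 5% FBS RPMI; 48 h compound, 37 degrees C; CellTiter-Glo luminescence; curve fitting and curve-class assignment.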
HT1080 IDH1KD tx – kills HT-1080 cells with IDH1 knockdown | HT-1080 IDH1 knockdown viability, ATP luminescence, 48 h | Potency, µM (top dose mostly 46.1 µM), without a hit: at the top dose activity, negative = toxicity, most hits filed as cytotoxic | 2% of 360,000 active;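 also: potency is read from the fitted curve at half-maximal effect; 0% = DMSO wells and -100% = cell-free medium wells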
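Assay cells: HT-1080 with IDH1 knockdown, 750 per well, RPMI/5% FBS. Exposure: 48 h at 37 °C following 2 h pre-incubation. Read: CellTiter-Glo luminescence; fitted concentration-response, curve class assigned.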
TDP1 cell noCPT – qHTS for Inhibitors of human tyrosyl-DNA phosphodiesterase 1 (TDP1): qHTS in cells in absence of CPT; AID 686978, 2013; 15% of 420,000 active; Potency, µM (highest dose often 46.2 µM), without a hit: at the highest dose activity change, negative = growth inhibition, actives largely listed as inhibitors; DT40 Tdp1-/- hTDP1 cells, no CPT, ATP luminescence, 48 h; also: potency is read from the fitted curve at half-maximal effect; nearly all actives have a fitted effect of over 55% in size
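Growth of hTDP1-complemented DT40 Tdp1-knockout cells is measured by ATP luminescence after at least 48 hr compound exposure at 37 °C, with DMSO substituting for the 20 nM CPT used in the parallel screen.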
The depositor's hits bear a star; ? = inconclusive; . = not tested or not shown; [ ] = dose if it differs, or a comment. Unless noted, calls follow the shape of the dose curve; as a rule, active = well fitted curve in the direction sought with a large enough effect; inconclusive = small, poorly fitted or top-dose-only effect, or another doubt; inactive = no such curve, though single readings can be large; an effect the other way counts as inactive or inconclusive. Unless noted, % is scaled to controls: 0 for no effect and ±100 for the full control effect.

SMILES	TDP1 cell CPT	IL-1B inflam inh	HT1080-NT tox	HT1080 IDH1KD tx	TDP1 cell noCPT
COCCN(Cc1nc(-c2ccc(-c3ccccc3)cc2)oc1C)C(C)C	15µM*	13	-13%	-7%	21µM*
Cc1ccccc1NC(=O)CSc1ccc(-c2ccc(-n3cccn3)cc2)nn1	-4%	8	3%	4%	8%
COc1ccc(OC)c(CNC(=O)CCC(=O)N2Cc3ccccc3Oc3ncccc32)c1	-13%	4	3%	14%	0%
CC1=C(C(=O)OCc2ccccc2)C(c2cccnc2)n2ncnc2N1 (centres undefined)	18µM*	19	-6%	-2%	15µM*
C[C@H](CO)N1C[C@H](C)[C@H](CN(C)Cc2ccncc2)Oc2ccc(NC(=O)Nc3ccc(C(F)(F)F)cc3)cc2CC1=O	3.3µM*	-10	?	?	4.6µM*
COc1cc2c(cc1OC)C(c1ccc(Cl)cc1)=NCC2	16µM*	?	8%	-11%	8.2µM*
COC(=O)C1=C(CN2CCN(C)CC2)NC(=O)NC1c1cc(C)ccc1C (centres undefined)	-16%	-1	9%	8%	-13%
COc1ccc(NC(=O)C2(C)Cc3c(-c4ccc5c(c4)OCO5)ccnc3O2)cc1OC (centres undefined)	?	2	-28%	?	?
COc1cccc(C(=O)Nc2nc3ccc(S(=O)(=O)N4CCCC4)cc3s2)c1	4.6µM*	.	.	.	5.2µM*
COc1cccc2sc(N3CCN(C(=O)c4cccs4)CC3)nc12	?	-14	-3%	-2%	-24%
CO[C@@H]1[C@@H](O[C@@H]2O[C@H](C)[C@@H](O[C@H]3C[C@@](C)(O)[C@@H](OC(=O)CC(C)C)[C@H](C)O3)[C@H](N(C)C)[C@H]2O)[C@@H](CC=O)C[C@@H](C)C(=O)/C=C/C2OC2C[C@@H](C)OC(=O)C[C@H]1OC(C)=O (some centres undefined)	3.8µM*	.	.	.	3.3µM*
O=C(Nc1ccccc1)C1=C[C@@H](c2ccc(Br)cc2)C[C@@H](OCCCCO)O1	?	-8	-5%	-9%	?
COc1cc(C(=O)Nc2nc(-c3cccs3)cs2)cc(OC)c1OC	23µM*	-77*	?	-10%	13µM*
Cc1cc(C)cc(Cn2c3ccc(NC(=O)NCc4ccccc4)cc3c(=O)n2C)c1	?	-20	-2%	7%	?
CCOc1ccc(Nc2ccc3nonc3c2[N+](=O)[O-])cc1	4%	-11	13%	21%	?
O=C(COc1ccccc1)Nc1cccc(S(=O)(=O)N2CCCC2)c1	-18%	-2	4%	4%	-27%
COc1ccc(S(=O)(=O)Nc2ccc3c(c2)n(C)c(=O)n3C)cc1F	23µM*	-14	?	-18%	?
COc1ccc(-c2nc(CN3CCC(C(=O)NCC4CCCO4)CC3)c(C)o2)cc1OC (centres undefined)	-10%	-3	14%	18%	23%
COc1cccc(CN2CCN(Cc3cccc(Oc4ccccc4)c3)CC2)c1OC	?	-3	-23%	-30%	-26%
Cc1ccc(O)c(N=Cc2cccs2)c1	23µM*	-1	2%	2%	?
c1csc(-c2cn3ccc4ccccc4c3n2)c1	-14%	-62*	-19%	-29%	-19%
CN1CCCN(S(=O)(=O)c2ccc3ccccc3c2)CC1	-12%	-6	-8%	-7%	?
CCc1nc2c(OCc3ccc(OC)cc3)cccn2c1N(C)C(=O)c1ccc(OC)cc1	?	-16	-3%	-13%	?
Cc1cccc(-n2c3nc(=O)n(C)c(=O)c-3cc3c(C)nn(-c4ccccc4)c32)c1C	7%	.	.	.	0%
CCOC(=O)c1cnc2ccc(OC(F)(F)F)cc2c1Nc1ccccc1C(=O)O	?	.	.	.	15µM*
SMILES	TDP1 cell CPT	IL-1B inflam inh	HT1080-NT tox	HT1080 IDH1KD tx	TDP1 cell noCPT
COc1ccc(CN2CCN(c3ccccc3OC)CC2)cc1OC	-22%	-19	-3%	-12%	-29%
CCCCC(=O)N(C)c1c(CC)nc2c(OCCOc3ccccc3)cccn12	18µM*	-27	0%	0%	26µM*
O=C(CC(SCCO)c1ccc2c(c1)OCO2)c1cccs1 (centres undefined)	12µM*	-75*	?	?	12µM*
Cn1cc(SCC(=O)N2CCOCC2)c2ccccc21	15%	15	-2%	16%	-9%
Nc1cnn(Cc2ccc(F)cc2)c1	8%	15	-27%	-1%	14%
CC1CC(OC(=O)C2CCN(S(=O)(=O)c3ccc(F)cc3)CC2)C(=O)O1 (centres undefined)	9%	21	2%	3%	-26%
Cc1cccc[n+]1CCCCCCCCCC[n+]1ccccc1C	?	34	15%	4%	3%
N#Cc1c(N)n(-c2cccc(Cl)c2)c2nc3ccccc3nc12	-14%	.	.	.	-8%
COc1ccc(NS(=O)(=O)c2ccc(C(=O)N3CCN(c4ccc(F)cc4)CC3)cc2)cc1	10µM*	-25	-15%	-16%	4.6µM*
C[C@H](CO)N1C[C@H](C)[C@@H](CN(C)C(=O)Nc2ccccc2)Oc2c(NC(=O)Nc3ccc4c(c3)OCO4)cccc2C1=O	13µM*	1	0%	10%	?
Cc1ccc(F)cc1NC(=O)C1CCCN(c2ncccn2)C1 (centres undefined)	-10%	-12	7%	-5%	-1%
C[C@@H]1COC(=O)[C@H](NC(=O)OCC2c3ccccc3-c3ccccc32)C/C=C\C[C@@H](CC(=O)N(CCO)Cc2ccccc2)C(=O)N1	9.2µM*	3	9%	10%	15µM*
CC(C)(C)OC(=O)C[C@@H]1C/C=C\C[C@H](CC(=O)N(CCO)Cc2ccccc2)C(=O)N2CCC[C@H]2COC1=O	?	-2	1%	2%	?
Cc1ccnc2c1ccc1c(C)ccnc12	0.92µM*	?	13µM*	15µM*	2.6µM*
Cc1ncsc1CCC(=O)N1CCCC(Nc2ccc(C(C)C)cc2)C1 (centres undefined)	?	1	4%	3%	26µM*
O=c1c2ccccc2nc2n1CCc1ccc(Br)cc1-2	-28%	-10	?	12%	?
COc1ccc(C(=O)c2sc3nc4c(c(C(F)(F)F)c3c2N)CN(C(C)=O)CC4)cc1OC	18µM*	.	.	.	16µM*
CC1=C(C(=O)N2CCN(c3ccccc3)CC2)C2(CCCCC2)OC1=O	-24%	.	.	.	-27%
Cc1cccc(N2CCN(C(c3ccccc3)c3nnnn3C(C)(C)C)CC2)c1C (centres undefined)	?	-12	7%	2%	23µM*
O=C(NCCCCO)c1c(-c2ccccc2)oc2c1C(OCCCCCO)CCC2 (centres undefined)	-16%	-1	17%	-1%	?
CC(=O)c1cccc(NC(=O)c2noc3c2CC(C)CC3)c1 (centres undefined)	2%	.	.	.	-22%
Nc1nc(Cl)nc2ccc(Br)cc12	?	22	-9%	-8%	12µM*
CC(C)c1ccc(/C=N/NC(=O)c2ccccn2)cc1	0.033µM*	-53*	?	?	-11%
CC(=O)c1c(C)[nH]c(C(=O)Nc2cccc(C(F)(F)F)c2)c1C	?	-73*	?	?	21µM*
